For 61 compounds, cytotoxicity results are on record in PubChem BioAssay AID430 (Sanford-Burnham Center for Chemical Genomics, 2006).

Screen size: about 63,000 compounds; about 1,100 (1.7%) were called active. Rule as the data show it: active = cytotoxicity above about 50%; inactive = the rest. What follows is part of a selection rich in actives, with near analogues and random picks from the rest. Potency and affinity values are given separately.

The test can be described thus: HPDE-C7 pancreatic duct cell viability loss – fluorescence, HTS (AID 430).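 Also: cells exposed to compound for 48 hours before viability readout; 0% = vehicle and 100% = reference cytotoxic drug.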 To be noted: HPDE-C7 pancreatic duct cells viability, at 10 µM, stronger effect = higher value.
As for `CCCCCN=Cc1c(C)[nH]n(-c2nc3ccccc3s2)c1=O`, the cytotoxicity is 1.2% (inactive).

Turning to `COc1cccc(NC2=NC3(CCCCC3)N=C(N)N2)c1`, the cytotoxicity was 3.1% (inactive). Take `COc1cc(C(=O)N2CCN(c3cccc(C)c3C)CC2)cc(OC)c1OC`: the cytotoxicity was 67.4% (active). Under `O=C(Nc1ccc(S(=O)(=O)NCCc2ccccc2)cc1)c1ccc(Br)o1` stands 12% (inactive). For `CCc1c(C)nc2ncnn2c1N1CCC(C(=O)N2CCN(c3ccc(F)cc3)CC2)CC1`, the cytotoxicity was -1.9% (inactive). On to `Cn1c(SC2=CS(=O)(=O)c3ccccc32)nc2ccccc21`, for which the cytotoxicity was 49.6% (inactive). Under `O=C(c1ccco1)N1CCN(C(c2ccccc2)c2nnnn2Cc2cccs2)CC1` (stereo unspecified) stands 7.3% (inactive); under `Cc1c(C(=O)N2CCCC2)oc2c1-c1[nH]ncc1CC2`, 1% (inactive); under `Cc1ccc(C)c(N2CCN(C(=O)c3ccc(NS(=O)(=O)c4c(C)noc4C)cc3)CC2)c1`, 41.2% (inactive). On to `N#CC1=C(SCC(=O)NC2CC2)NC(=O)C(C#N)C12CCCCC2` (stereo unspecified), for which the cytotoxicity was -13.2% (inactive). Consider `CCCSc1nc(C)c(CC(=O)OCC)c(=O)[nH]1`, for which the cytotoxicity was 4% (inactive). With `Cc1ccc(C)c(N2CCN(C(c3ccncc3)c3nnnn3Cc3ccccc3)CC2)c1` (stereo unspecified) the figure was 27.4% (inactive); with `CCOc1ccc2[nH]c(=O)c(CN(Cc3ccco3)C(=O)c3cccc(F)c3)cc2c1`, 78% (active). Regarding `CCOC(=O)c1[nH]c(C)c(C(=O)c2cc(F)ccc2F)c1C`, the cytotoxicity is 72.2% (active).

Consider `CCn1c2ccccc2c2cc(C3C(C#N)=C(N)OC4=C3C(=O)CC(C)(C)C4)ccc21` (stereo unspecified), for which the cytotoxicity is -26.8% (inactive). Take `O=C(NCc1ccco1)c1sc(=S)n2c1[nH]c(=O)c1ccccc12`: the cytotoxicity is 82.7% (active).

Consider `Cc1cc(C)c2c3c(c(-c4ccccc4)n2n1)c(=O)n(C)c(=O)n3C`, for which the cytotoxicity is -6.5% (inactive). On to `N=c1n(CCOc2ccccc2)c2ccccc2n1CCN1CCOCC1`, for which the cytotoxicity is -22.8% (inactive). Regarding `CCCOc1ccccc1C1CC(=O)NC2=C1C(=O)CCC2` (stereo unspecified), the cytotoxicity is 47.3% (inactive). Consider `O=C(NC1CCCC1)c1sc(=S)n2c1[nH]c(=O)c1ccccc12`, for which the cytotoxicity was 79.4% (active). Under `COCCOC(=O)C(C#N)c1nc2ccccc2nc1N1CCN(Cc2ccccc2)CC1` (stereo unspecified) stands 8.9% (inactive); under `COc1ccc(C(=O)N2CCN(C(=O)c3cc(OC)c(OC)c(OC)c3)CC2)cc1`, 5.9% (inactive). Turning to `COc1ccc(-c2nnc(SCc3ncc(-c4ccccc4)o3)o2)cc1`, the cytotoxicity is -2.9% (inactive). Turning to `CCNC(=O)c1cc2c(=O)n3cccc(C)c3nc2n1C`, the cytotoxicity was -0.7% (inactive). Consider `O=C(CN1CCN(Cc2ccccc2)CC1)Nc1ccc(Cl)cn1`, for which the cytotoxicity is 3.5% (inactive).

Consider `Cc1ccc(S(=O)(=O)N2CCOCC2)cc1C(=O)O`, for which the cytotoxicity was -13.5% (inactive). Under `COc1ccccc1C(=O)OCC(=O)Nc1ccc(OC(F)F)cc1` stands 5.1% (inactive); under `CCc1nc(OCCN(C)C)c2oc3ccccc3c2n1`, -12.4% (inactive).

As for `O=C(O)C1CCN(c2nc(-c3ccccc3)nc3c2oc2ccccc23)CC1`, the cytotoxicity is 23.4% (inactive). Under `Cc1nc(NCCNC(=O)c2ccco2)c2c(C)c(C)sc2n1` stands -13.6% (inactive); under `COc1cccc2c1C(=O)c1c(O)c3c(c(O)c1C2=O)C[C@@](O)(C(=O)CO)C[C@@H]3O[C@H]1C[C@H](N)[C@H](O)[C@H](C)O1`, 102% (active). Regarding `COc1ccccc1NC(=O)c1nnn(Cc2ccccc2)c1NC(C)=O`, the cytotoxicity was 2.6% (inactive). Turning to `CCOC(=O)c1ccc(NC(=O)CCc2nc(-c3ccc(Cl)cc3)no2)cc1`, the cytotoxicity was -3.7% (inactive). In the case of `O=c1c2ccccc2[nH]c(=S)n1CCN1CCN(Cc2ccccc2)CC1`, the cytotoxicity was -3.8% (inactive). Take `N#C/C(=C(/O)CN1CCOCC1)c1nc2ccccc2s1`: the cytotoxicity is 1.3% (inactive). Under `CCOc1ccc2nc(NCCO)[nH]c2c1` stands -2.1% (inactive). For the compound `Cc1cnc(NC(=O)c2c(O)c3cccc4c3n(c2=O)CCC4)s1`, the cytotoxicity was 52.2% (active). Take `Cn1c(=O)[nH]c(=O)c2c1ncn2CCN1CCCCC1`: the cytotoxicity was -5.6% (inactive). Regarding `CCN1CCN(c2ccc(NC(=O)COc3ccccc3Cl)cc2)CC1`, the cytotoxicity was -13.4% (inactive).

In the case of `Cc1ccc(NC(=O)Cn2c(C)cc(C)c(C#N)c2=O)c(Cl)c1`, the cytotoxicity is -6.5% (inactive).

Consider `COc1ccc(S(=O)(=O)N2CC(C)N(S(=O)(=O)c3ccc(OC)cc3)CC2C)cc1` (stereo unspecified), for which the cytotoxicity was -4.1% (inactive). In the case of `O=S1(=O)N=C(Nc2nc3c(s2)CCCC3)c2ccccc21`, the cytotoxicity is -10% (inactive).

For the compound `O=C(CSc1nnc(-c2cnccn2)n1Cc1ccco1)c1ccccc1`, the cytotoxicity is -4.8% (inactive). `O=C(CSc1nc2sc3c(c2c(=O)n1-c1ccccc1)CCCC3)NCc1ccco1`: the cytotoxicity is 85.6% (active).

With `O=C(Nc1ccccc1-c1nc2ccccc2o1)c1ccc2c(c1)OCCO2`, the cytotoxicity was 77.2% (active). Regarding `Cc1cccnc1Nc1nc(-c2ccc(O)cc2O)cs1`, the cytotoxicity is 67.2% (active). As for `O=C(NCc1ccc(F)cc1)c1noc2c1CCCC2`, the cytotoxicity was -10.3% (inactive). Consider `Cn1cccc1Cc1nnc(SCC(=O)Nc2ccccc2)n1-c1ccc(F)cc1`, for which the cytotoxicity is 0% (inactive). As for `O=c1ccnc(S/C=C/c2ccccc2)[nH]1`, the cytotoxicity is -11.2% (inactive).

On to `COCc1nnc(NC(=O)c2ccc(S(=O)(=O)N3CCCCCC3)cc2)o1`, for which the cytotoxicity is 3.2% (inactive). With `CCOc1ccccc1C1CC(=O)Nc2cc3c(cc21)OCO3` (stereo unspecified), the cytotoxicity is 59.7% (active).

`Cc1nnc(SCc2ccc(F)cc2)s1`: the cytotoxicity is 105% (active). Take `COc1ccc(OC)c(C2NC(=O)NC(C)=C2C(=O)Nc2ccc(C)cc2C)c1` (stereo unspecified): the cytotoxicity is -13.3% (inactive).

On to `COc1cc(C(=O)Nc2ccc(NC(=O)c3ccco3)nc2)cc(OC)c1OC`, for which the cytotoxicity was -2.5% (inactive).

For the compound `O=C(Nc1nnc(-c2cccs2)o1)c1cccc(F)c1`, the cytotoxicity is 41.3% (inactive). `C=CCc1cccc(/C=N/c2ncn[nH]2)c1O`: the cytotoxicity was 4.1% (inactive). With `CCCc1nc2ccccc2c(C(=O)OC2CCOC2=O)c1CC` (stereo unspecified) the figure was -7.5% (inactive). Under `CCOC(=O)CNS(=O)(=O)CCN1C(=O)c2ccccc2C1=O` stands -14.2% (inactive); under `COc1ccc(CNC(=O)C2CCNCC2)cc1`, -3.8% (inactive). In the case of `COC(=O)c1cc(OC)c(OC)cc1-n1cnc2cc(OC)c(OC)cc2c1=O`, the cytotoxicity is -9.2% (inactive). Regarding `COC(=O)c1cccc(S(=O)(=O)N(Cc2ccco2)Cc2cc3ccc(OC)cc3[nH]c2=O)c1`, the cytotoxicity is -2.3% (inactive).
